Measurements taken from PubChem BioAssay (NCATS).
Records with an inconclusive call do not appear. Unless noted, calls follow the shape of the dose curve; as a rule, active = well fitted curve in either direction with a large enough effect (not every such curve was filed as active); inconclusive = small, poorly fitted or top-dose-only effect, or another doubt; inactive = flat fitted curve, though single readings scatter.

Experiments:
[1] = AP1 Signaling Pathway (AID 357); conditions: ME-180 AP-1-bla reporter, EGF-induced, beta-lactamase ratio, 5 h; at 17.2 µM (top of the series) unless noted;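 also: ME-180 reporter cells stimulated with EGF at its EC50 level; % is scaled to controls: 0 for no effect and ±100 for the full control effect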
Outline: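 Beta-lactamase reporter under AP-1 response element, ME-180 background. Stimulus: EC50 EGF. Compound exposure 5 h, 37 °C. Detection: CCF4, 2.5 h RT, 460/530 nm. Values: AC50 from titration.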

[2] = NFAT Signaling Pathway (AID 444); conditions: Jurkat NFAT-bla M1, carbachol, beta-lactamase ratio, 5 h; at 17.2 µM (top of the series) unless noted;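 also: carbachol stimulus at about its EC50 of 1 µM final; % is scaled to controls: 0 for no effect and ±100 for the full control effect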
Outline: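 Jurkat cells with NFAT-driven β-lactamase reporter and co-expressed M1 receptor, stimulated with carbachol (final 1 uM, ~EC50), compound titration, 5 h at 37 °C. CCF4 loaded 1 h at RT; 460/530 nm ratio gave %activity and AC50.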

[3] = Stat Signaling Pathway (AID 446); conditions: ME-180 (cervical carcinoma) SIE beta-lactamase reporter, IL-6 stimulated, 5 h; at 17.2 µM (top of the series) unless noted;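 also: ME-180 cervical cancer cells given 40 pM IL-6 alongside compound; SIE-controlled beta-lactamase reporter measured as 460/530 nm FRET emission ratio; % is scaled to controls: 0 for no effect and ±100 for the full control effect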
Outline: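 Emission at 460 and 530 nm (excitation 405 nm) reports SIE-controlled beta-lactamase in ME-180 cells. Cells received compound with 40 pM IL-6 for 5 hrs at 37 C; data scaled between 300 pM IL-6 and 125 nM JAK-inhibitor controls.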

[4] = target: Glucocorticoid receptor (Homo sapiens) (UniProt P04150); assay: GR-GFP Redistribution (AID 450;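 active = compounds whose dose series gives a full or clear partial fitted curve of increased nuclear translocation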; also: potency is read from the fitted curve at half-maximal effect)
Glucocorticoid receptor (Homo sapiens), sequence (P04150 whole entry, looked up): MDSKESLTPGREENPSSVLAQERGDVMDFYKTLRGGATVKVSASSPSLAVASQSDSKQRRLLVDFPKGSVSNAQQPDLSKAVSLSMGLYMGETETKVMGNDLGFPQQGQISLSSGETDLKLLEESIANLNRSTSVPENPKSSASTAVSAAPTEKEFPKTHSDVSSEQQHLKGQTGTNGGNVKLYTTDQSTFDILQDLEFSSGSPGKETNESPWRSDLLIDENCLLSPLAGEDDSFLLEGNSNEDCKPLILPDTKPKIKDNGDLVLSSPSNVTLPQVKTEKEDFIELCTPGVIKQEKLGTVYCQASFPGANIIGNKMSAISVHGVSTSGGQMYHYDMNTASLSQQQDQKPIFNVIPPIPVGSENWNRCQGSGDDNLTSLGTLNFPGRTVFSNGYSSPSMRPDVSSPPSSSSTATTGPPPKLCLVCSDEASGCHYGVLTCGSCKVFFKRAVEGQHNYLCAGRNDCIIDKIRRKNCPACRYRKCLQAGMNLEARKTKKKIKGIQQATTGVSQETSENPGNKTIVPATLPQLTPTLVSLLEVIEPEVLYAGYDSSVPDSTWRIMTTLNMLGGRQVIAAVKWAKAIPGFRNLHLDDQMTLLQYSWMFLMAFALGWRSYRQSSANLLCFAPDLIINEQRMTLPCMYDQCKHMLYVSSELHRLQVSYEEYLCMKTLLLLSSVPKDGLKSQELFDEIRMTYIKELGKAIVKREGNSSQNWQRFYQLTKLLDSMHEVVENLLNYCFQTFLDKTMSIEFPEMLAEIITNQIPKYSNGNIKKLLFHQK

COC(=O)c1ccc(CN(C(C)=O)c2ccccc2)o1
inactive: activity change, negative = inhibition [1] 10.5% | activity change, negative = inhibition [2] -7.2% | activity, negative = inhibition [3] 7.8% | Potency [4] > 20.6 µM

N#Cc1nc(-c2cccs2)oc1NCCc1ccccc1
inactive: activity change, negative = inhibition [1] -17.4% | activity change, negative = inhibition [2] -0.887% | activity, negative = inhibition [3] -12.8% | Potency [4] > 20.6 µM

CC(=O)c1c(C(C)=O)c(C)n(NC(=O)c2ccncc2)c1C
inactive: activity change, negative = inhibition [1] 2.53% | activity change, negative = inhibition [2] 3.09% | activity, negative = inhibition [3] 17% | Potency [4] > 20.6 µM

COC(=O)C(NC(C)=O)(Nc1nc2ccc(S(C)(=O)=O)cc2s1)C(F)(F)F (stereo unspecified)
inactive: activity change, negative = inhibition [1] -0.134% | activity change, negative = inhibition [2] 7% | activity, negative = inhibition [3] -5.35% | Potency [4] > 20.6 µM

CC(=O)C1=C(O)C(=O)N(c2ccc(S(N)(=O)=O)cc2)C1c1ccccc1F (stereo unspecified)
inactive: activity change, negative = inhibition [1] -4.17% | activity change, negative = inhibition [2] 5.76% | activity, negative = inhibition [3] -0.593% | Potency [4] > 20.6 µM

CCCCCCOc1ccc(N2C(=O)CC(N3CCN(C(=O)c4ccco4)CC3)C2=O)cc1 (stereo unspecified)
inactive: activity change, negative = inhibition [1] -1.51% | activity change, negative = inhibition [2] 13.8% | activity, negative = inhibition [3] -13.2% | Potency [4] > 20.6 µM

O=C(O)CCCC(=O)N1CCN(C(c2ccccc2)c2ccccc2)CC1
inactive: activity change, negative = inhibition [1] 1.43% | activity change, negative = inhibition [2] 7.29% | activity, negative = inhibition [3] 0.344% | Potency [4] > 20.6 µM

CC1CCc2cc(F)cc3c(O)c(C(=O)NCC4CCCO4)c(=O)n1c23 (stereo unspecified)
inactive: activity change, negative = inhibition [1] -6.28% | activity change, negative = inhibition [2] -19.9% | activity, negative = inhibition [3] 1.8% | Potency [4] > 20.6 µM

COC(=O)c1cc(Br)c(=O)n(Cc2ccco2)c1
inactive: activity change, negative = inhibition [1] 10.7% | activity change, negative = inhibition [2] -14.5% | activity, negative = inhibition [3] -3.41% | Potency [4] > 20.6 µM

CS(=O)(=O)CCC(C(=O)n1nnc2ccccc21)N1C(=O)c2ccccc2C1=O (stereo unspecified)
inactive: activity change, negative = inhibition [1] -2.33% | activity change, negative = inhibition [2] -13.1% | activity, negative = inhibition [3] -20.7% | Potency [4] > 20.6 µM

Fc1ccccc1/C=N/n1cnnc1
inactive: activity change, negative = inhibition [1] 3.64% | activity change, negative = inhibition [2] 1.1% | activity, negative = inhibition [3] 2.69% | Potency [4] > 20.6 µM

O=S(=O)(O)c1nc2ccccc2n1Cc1ccc(Cl)cc1Cl
inactive: activity change, negative = inhibition [1] 18.6% | activity change, negative = inhibition [2] 7.47% | activity, negative = inhibition [3] -9% | Potency [4] > 20.6 µM

CCc1nnc(NC(=O)c2c(O)c3c([nH]c2=O)CCCC3)s1
inactive: activity change, negative = inhibition [1] -9.97% | activity change, negative = inhibition [2] 15.9% | activity, negative = inhibition [3] 4.12% | Potency [4] > 20.6 µM

O=S(CCc1ccncc1)Cc1ccccc1 (stereo unspecified)
inactive: activity change, negative = inhibition [1] 9.28% | activity change, negative = inhibition [2] 26% | activity, negative = inhibition [3] 2.34% | Potency [4] > 20.6 µM

CC(NC(=O)Nc1ncccn1)(C(F)(F)F)C(F)(F)F
inactive: activity change, negative = inhibition [1] 1.93% | activity change, negative = inhibition [2] 1.67% | activity, negative = inhibition [3] -5.56% | Potency [4] > 20.6 µM

CCc1cc2c(=O)c(-c3cscn3)coc2c(CN(C)C)c1O
inactive: activity change, negative = inhibition [1] 26.5% | activity change, negative = inhibition [2] -7.56% | activity, negative = inhibition [3] 10.5% | Potency [4] > 20.6 µM

CCOC(=O)CC(=O)CSc1nc2c(cc1C#N)CCCCCC2
inactive: activity change, negative = inhibition [1] -15.8% | activity change, negative = inhibition [2] 2.93% | activity, negative = inhibition [3] -11.8% | Potency [4] > 20.6 µM

CC(=O)C1(C)OC(N)=C(C#N)C(c2ccccc2)C1(C#N)C#N (stereo unspecified)
inactive: activity change, negative = inhibition [1] 13.9% | activity change, negative = inhibition [2] -28.6% | activity, negative = inhibition [3] -4.54% | Potency [4] > 20.6 µM

CCn1nc(NC(=O)c2cccnc2)c2cc3ccccc3nc21
inactive: activity change, negative = inhibition [1] -12.7% | activity change, negative = inhibition [2] 9.22% | activity, negative = inhibition [3] -4.62% | Potency [4] > 20.6 µM
